The structures appear in SMILES notation. Among all 69,000 compounds or so, about 8,600 (12%) showed an effect of 50% or more. The sample holds strong results, similar compounds and a random draw of the others, so the mix is not that of the screen.

The assay has as its system Plasmodium berghei. As to the kind of experiment: Screen against P. berghei liver stage (PbLuc), transformed with Luciferase, at 10uM. Particulars: tested at 10 uM. The class given is functional, HepG2.
`Cc1cnc(C(=O)N2C[C@H]3CN(Cc4cccnc4)C[C@H]3C2)cn1`: the INHIBITION came to -6.21%. In the case of `CC(C)c1[nH]c2ncccc2c1CN1CCN(S(=O)(=O)N(C)C)CC1`, the INHIBITION stood at -33.6%.

As for `c1ccc(COC2CCN(Cc3cc4n(n3)CCCNC4)CC2)nc1`, the INHIBITION is 37.9%. The value for `CCOc1ccnc(N2CCCN(c3nc(CC)ns3)CC2)n1` was -12.5%; that for `CCOC(=O)c1sc2ccsc2c1CNC(=O)CC` was 57.2%. On to `COc1ccc(C(=O)NCCN2CCC(c3cccs3)CC2)cc1OC`, for which the INHIBITION was 17.1%. As for `CC(=O)N1CCN(C(=O)CCNc2snc(Cl)c2C#N)CC1`, the figure is -27%. As for `CN(C)c1nccc(-c2c[nH][nH]c2=O)n1`, the figure is 42.6%; as for `CN(C)CCOCc1ncn2c1CN(c1ncc(F)cn1)CCC2`, 23.3%. The value for `O=C(Nc1nccs1)C1CCCN1Cc1ccccn1` (stereo not given) was 87.6%; that for `N#Cc1cc(F)ccc1CN1CCCC1Cn1cccn1` (stereo not given) was 66.7%.

Take `CCCC1(CO)CCCN(C(=O)CN2CCN(CC)CC2)C1` (stereo not given): the INHIBITION amounted to 17.4%.

In the case of `OCCn1nccc1C1CCN(CCOc2cccc(F)c2)CC1`, the INHIBITION was found to be 31.9%.

On to `CNC(=O)C(C)CN(C)C(=O)Nc1cc(F)cc(Br)c1` (stereo not given), for which the INHIBITION is recorded as 83.3%. Take `CCOc1cccc2c1OCC(C(=O)NS(=O)(=O)c1c(C)noc1C)=C2`: the INHIBITION was -6.44%. The value for `Clc1ccc(OCCNCCn2cccn2)cc1` was 9.14%; that for `CCn1nc2nc(SCC(=O)O)cc(C(F)F)c2c1C` was 20.4%; that for `CN(C)C(=O)[C@H]1C[C@H]2OCC[C@H]2N(Cc2ccc(F)cc2)C1` was 53.2%. Take `Cn1cc(CN2CCC3(CC2)COC(COc2ccccn2)C3)cn1` (stereo not given): the INHIBITION is on record as 30.3%.

Turning to `CCN(CC1CCCN(CCc2cccc(OC)c2)C1)C(=O)CN(C)C` (stereo not given), the INHIBITION was 16%. The value for `O=C(NCc1cccs1)C1CCCN(c2cc(-n3cncn3)ncn2)C1` (stereo not given) was 13.9%; that for `CCN(CC)c1ccc(NS(=O)(=O)c2cccnc2)cn1` was 77.5%.

As for `CN(C)Cc1ccc(C2CCCCN2C(=O)c2cc(=O)[nH]c(=O)[nH]2)cc1` (stereo not given), the INHIBITION worked out at 16.7%.

On to `CS(=O)(=O)c1cc(C(=O)NS(=O)(=O)Cc2ccc(F)cc2)ccc1Cl`, for which the INHIBITION turned out to be 37.7%. Turning to `COCCN1C(=O)CCC12CCN(c1ncc(F)cn1)CC2`, the INHIBITION is recorded as 14.1%.

In the case of `CCOCC(=O)NC1(c2nc(C)cs2)CCCC1`, the INHIBITION stood at 25.2%. As for `COc1cccc(Nc2nc(N3CCCC3)nc3c2CNCC3)c1`, the INHIBITION is given as 42.5%. The value for `NC(=O)COc1ccc(C2NC(=O)CN2Cc2ccc(Br)cc2)cc1` (stereo not given) was 15.9%.

`CSc1ncc(C(=O)N2C[C@@H]3CC[C@H]2CN(S(=O)(=O)N(C)C)C3)cn1`: the INHIBITION is -9.92%. For the compound `CCS(=O)(=O)N1CCC2(CC1)CC1(CCN(CCOC)CC1)C(=O)N2C`, the INHIBITION is given as 40.8%. The value for `C[C@@H]1CN(C(=O)C2(Cn3cccn3)CC2)CC[C@@]1(O)C1CC1` was 24.205%; that for `CCn1cc2c(n1)CN(Cc1ccc(F)cc1)CC2COCC1CC1` (stereo not given) was 70.7%; that for `CCOc1ccc(C2CCCN2Cc2nnnn2C2CC2)cc1` (stereo not given) was 48.2%. With `O=C(NC1CCCC1)N1C[C@H]2CN(c3ccccn3)C[C@@]2(C(=O)O)C1`, the INHIBITION was found to be 6.27%.

Consider `CCS(=O)(=O)N1CC[C@@H]2[C@H](CC1)N(CC(C)C)CCS2(=O)=O`, for which the INHIBITION came to -34.6%. Consider `O=C(c1ccc2sccc2c1)N1CCC(C(=O)O)(n2cccn2)CC1`, for which the INHIBITION is given as -16.6%. As for `O=C(NCCCC(=O)N1Cc2ccccc2C1)NCc1cccnc1`, the figure is 66.3%. The value for `Cc1ccc(CN2CCC3(CC(=O)N(c4ccc5c(c4)OCO5)C3)C2)o1` (stereo not given) was 69.5%; that for `CC(C)NC(=O)[C@@H]1C[C@H]2OCC[C@H]2N(Cc2ccc3ccccc3n2)C1` was 19.4%.

Regarding `CCc1nc2n(n1)CC(NCc1cnc(-c3ccccc3)nc1)CC2` (stereo not given), the INHIBITION is 31.9%. The value for `CC(c1nc(C2CC2)no1)N(C)Cc1ccc(Cl)cc1` (stereo not given) was 43.1%; that for `O=C(CN1CCCC1)N1CCCC1c1nc(O)cc(-c2ccccn2)n1` (stereo not given) was -1.85%. The value for `Nc1cc(C(=O)N2CCC3(CC2)Nc2ccccc2NC3=O)ccn1` was -31.5%; that for `O=C(c1csc(C2CC2)n1)N1CCCCC1Cn1cccn1` (stereo not given) was 52.5%; that for `O=c1ccc2c(n1CC1CC1)CCC(NCc1cccs1)C2` (stereo not given) was 92.8%.

On to `CN(C)C(=O)C1CN(Cc2ccccc2)CCN(S(C)(=O)=O)C1` (stereo not given), for which the INHIBITION is listed as 32.4%. Take `O=C(Cn1ccc(C(=O)O)n1)Nc1c(Cl)cccc1Cl`: the INHIBITION is on record as 19.09%. As for `CC(C)Cc1cc(CNC(=O)c2cccc3c2NCCC3)no1`, the figure is 44.3%. For `COc1ccc(-n2cc3[nH]c(=O)n(C(C)C)n3c2=O)cc1`, the INHIBITION was -12.5%.

For `CN(C)c1cccc(C2CCN(c3ncccn3)CC2)n1`, the INHIBITION was determined as 48%. As to `O=C(c1ccc(F)c(Br)c1)N1CCCN2CCCC2C1` (stereo not given), the INHIBITION is on record as 59.4%. The value for `O=C(N[C@@H]1CC[C@@H](N2CCOCC2)[C@@H]1O)c1cnn2cccnc12` was 38.8%; that for `Cc1ccoc1C(=O)N1C[C@H](OCC2CC2)[C@H]2OCCC[C@H]21` was -31%; that for `Cc1ccc(S(=O)(=O)N2CCCCC(N3CCN(C)CC3)C2)cc1F` (stereo not given) was 71.3%. As for `O=C(CCNc1ccccc1)NC1CCN(C(=O)C2CCCCC2)CC1`, the figure is 27.6%.

For the origin of these results see ChEMBL document CHEMBL4513216, “Probing the Open Global Health Chemical Diversity Library for Multistage-Active Starting Points for Next-Generation Antimalarials” (ACS Infect Dis, 2020).
